NS1 inh: qHTS Assay for Inhibitors of Influenza NS1 Protein Function. Potency, µM (titrated, usually from 46.1 µM), for the others: at the top dose activity, positive = more growth. actives 0.4% (n = 270,000); further: potency means the concentration at half of the fitted maximal effect; actives are rising curves; nearly all actives have a fitted effect of over 50% in size
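Compounds were scored for reversing the slow growth caused by influenza A NS1 in S. cerevisiae, measured by optical density at 600 nm. Assay medium contained 2% galactose at pH 6.0; NS1-free yeast of the same strain were the positive control.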
Pf growth 48h: Primary qHTS for delayed death inhibitors of the malarial parasite plastid, 48 hour incubation; actives 5.9% (n = 310,000); Potency, µM (titrated, usually from 28.7 µM), for inactives: top-dose activity change, negative = inhibition, most hits filed as inhibitors; P. falciparum luciferase growth in erythrocytes, 48 h; AID 504832, 2011; active means well fitted inhibition curve with a large enough effect; inconclusive means small, poorly fitted or top-dose-only effect, or another doubt; inactive means no such curve, though single readings can be large or run the other way; further: potency means the concentration at half of the fitted maximal effect; on the % scale 0 is the no-effect control and ±100 the full control effect
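Read-out is firefly luciferase luminescence from an integrated reporter in P. falciparum, so falling signal marks reduced parasite growth. Infected erythrocytes were at 2% hematocrit and 0.1% parasitemia (final) in Albumax-supplemented RPMI 1640.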
Cycloheximide cs: Cycloheximide Counterscreen for Small Molecule Inhibitors of Shiga Toxin; cell reporter, cycloheximide protein synthesis inhibition counterscreen; max response, %; actives 12% (n = 300,000); AID 2314, 2010; in the data active means max response mostly above about 13%, no sharp cut-off; inactive means mostly below about 14%; further: read at 38.3 µM for the half of the compounds with a filed dose; 0% is about no effect
SARS PLpro yeast: qHTS of Yeast-based Assay for SARS-CoV PLP; Potency, µM (top dose mostly 32.9 µM), inactives show at the highest dose activity, positive = growth rescue, actives largely listed as activators; actives 0.19% (n = 330,000); S. cerevisiae expressing SARS-CoV PLpro, growth rescue; further: potency means the concentration at half of the fitted maximal effect; 0% is about no effect; nearly all actives have a fitted effect of over 55% in size
Pf growth 96h: Primary qHTS for delayed death inhibitors of the malarial parasite plastid, 96 hour incubation. P. falciparum luciferase reporter growth, 96 h. Potency, µM (doses to about 28.7 µM), for the others: at the highest dose activity change, negative = inhibition, hits mostly inhibitors. actives 6.9% (n = 320,000). AID 504834, 2011; active means well fitted inhibition curve with a large enough effect; inconclusive means small, poorly fitted or top-dose-only effect, or another doubt; inactive means no such curve, though single readings can be large or run the other way; further: potency means the concentration at half of the fitted maximal effect; on the % scale 0 is the no-effect control and ±100 the full control effect
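Luminescence readout: decreased luciferase signal marks inhibited growth of reporter-expressing P. falciparum in infected red cells (2% hematocrit, 0.05% parasitemia final), exposed to compound two generations (96 h, 37 C, 5% CO2).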
Shiga toxin inh: A qHTS for Small Molecule Inhibitors of Shiga Toxin. Vero cells, Shiga toxin protein synthesis inhibition reporter. inhibition, % at 38.7 µM. actives 9.2% (n = 290,000); in the data active means inhibition mostly above about 28%, no sharp cut-off; inactive means mostly below about 43%; further: 0% is about no effect
Starred values were filed as active, the others as inactive; i = inactive; ? = inconclusive; · = no result given; [ ] = remark or other dose. Compounds with a hit are over-represented: about 21% of the library has one in this group of screens. Unless noted, the call rests on the fitted dose curve.

SMILES	NS1 inh	Pf growth 48h	Cycloheximide cs	SARS PLpro yeast	Pf growth 96h	Shiga toxin inh
Cc1nc(NC(=O)c2ccco2)sc1C(=O)O	-7.4%	133.5%	-6.6	-10.2%	0.4%	13.2
CCn1cc(C(=O)O)c(=O)c2cc(F)c(N3CCN(C(=S)NC(=O)c4ccccc4)CC3)cc21	6.2%	?	0.9	-2.4%	?	23.1
CC(C)(C)OC(=O)N[C@@H](Cc1ccccc1)C(=O)N[C@@H](CO)[C@H](O)[C@@H]1C[C@@H]1C(=O)NC1CCCCC1	·	·	·	-11.9%	·	·
COc1ccc2c(c1)O[C@H](c1ccc3c(c1)OCO3)[C@@H](O)C2=O	-3.0%	-8.3%	38.0*	-4.3%	?	57.9*
CCn1c(COc2ccc(OC)cc2)nnc1SCc1nc2ccccc2c(=O)[nH]1	·	-5.0%	-1.2	-0.9%	21.9%	-16.6
CCOC(=O)c1cc2c(=O)n(C)c3ccccc3c2s1	-2.3%	·	·	·	·	·
COc1cc(SC)ccc1C(=O)NCc1ccc(C)cc1	-64.8%	?	16.1*	-14.4%	?	30.7
COc1ccc(OC)c(NC(=O)CSc2nnc(-c3cccnc3)s2)c1	·	-16.7%	-0.9	-0.3%	-6.8%	-5.8
CCOC(=O)N1CC=C2C(C#N)=C(N)C(C#N)(C#N)[C@H](c3cccs3)C2C1 (stereo partly drawn)	12.1%	?	-0.8	-6.7%	?	-11.6
O=C(Nc1ccccc1)C1(c2ccccc2)CC1(Cl)Cl (stereo not drawn)	-29.8%	3.7µM*	6.8	-22.4%	1.65µM*	20.5
CC(C)(CNC(=O)CCC1CCCC1)CNC(=O)CCC1CCCC1	-18.0%	?	9.0	-6.1%	10.4µM*	-12.5
Cc1nc2ccccc2c(=O)n1-c1ccc(F)cc1	-0.2%	18.5%	-1.1	6.6%	-1.0%	-1.6
CCCC(C)C(=O)Nc1ccc(Cl)cn1 (stereo not drawn)	6.3%	4.7%	8.0*	0.7%	·	47.3*
O=c1[nH]nc(Cc2ncc(C(F)(F)F)cc2Cl)c2ccccc12	-0.9%	8.9%[0.00184 µM]	-6.3	7.2%	18.3%	-2.2
CCn1c(C(=O)O)c(CC(=O)Nc2cccc(C(F)(F)F)c2)c2ccccc21	11.4%	-6.7%	-3.7	0.1%	0.738µM*	-1.5
O=C(c1cc([N+](=O)[O-])ccc1N1CCN(S(=O)(=O)c2ccc(Cl)c(Cl)c2)CC1)N1CCOCC1	-0.1%	?	0.7	-7.2%	?	-13.7
O=Cc1cc(N=Nc2ccccc2Cl)ccc1O	-58.6%	?	33.7*	-5.6%	-18.1%[5.75 µM]	29.0
N#CCCN(Cc1cccnc1)C(=S)NC(=O)c1ccccc1	·	·	·	10.7%	·	·
O=C(/C=C/NCC(=O)c1ccccc1)c1ccc(Br)cc1	4.5%	21.4%	12.6	-2.0%	?	45.4*
CC(C)(C)OC(=O)N1CCCC1C(=O)NC1COC2CC(n3cc(F)c(=O)[nH]c3=O)OC12 (stereo not drawn)	·	·	3.7	·	·	-2.7
COCCn1c(SCC(=O)Nc2cc(C)on2)nc2ccccc2c1=O	·	?	·	1.0%	?	·
CN1CCN(C=NC2=NN(c3cccc(C(F)(F)F)c3)CC2)CC1	-11.0%	57.3%	20.7*	-17.3%	0.0%	19.9
O=C(Cc1ccccc1)N/N=C/c1cccc([N+](=O)[O-])c1	·	5.3%	9.6*	-4.4%	-24.2%	11.8
CN(C)c1ccc(/C=C2/C=C(c3ccc4c(c3)CCCC4)OC2=O)cc1	1.3%	1.4%	-1.9	-0.3%	61.3%	-2.9
Cc1cc(C(=O)NCCC2=CCCCC2)no1	-14.8%	19.6%	44.8*	5.4%	20.3%	90.8*
SMILES	NS1 inh	Pf growth 48h	Cycloheximide cs	SARS PLpro yeast	Pf growth 96h	Shiga toxin inh
CCCc1cc(=O)n2nc(N3CCC(C(=O)Nc4c(F)c(F)c(F)c(F)c4F)CC3)sc2n1	-3.3%	-19.4%	-3.3	-3.2%	?	-9.8
COc1ccccc1C(O)(C(=O)N(NC(C)=O)c1ccccc1)c1ccccc1OC	7.2%	-13.3%	-3.3	0.5%	22.1%	-5.1
CC(C)NC(=O)CSc1nnc(CNC(=O)OC(C)(C)C)n1C	-12.2%	1.85µM*	11.6	-1.2%	40.2%	1.7
COc1cccc(-c2noc(-c3ccc4c(c3)OCO4)n2)c1	·	i	3.4	-3.5%	49.3%	16.6
NC(N)=Nc1nc2ccc([N+](=O)[O-])cc2[nH]1	-3.5%	8.28µM*	9.4*	0.5%	4.15µM*	24.0
Cc1ccc(-c2nn(-c3ccccc3)c3[nH]c(=O)c(CNCc4ccccc4)cc23)cc1	2.7%	1.04µM*	-1.1	-10.1%	-17.5%	-2.9
CCn1nnnc1SCC(=O)Nc1ccc2c(c1)OCCO2	-1.6%	465.3%	43.7*	?	?	64.1*
O=[N+]([O-])c1cccc(-c2ccc3nnc(SCc4ccccn4)n3n2)c1	·	2.5%	5.9	5.8%	4.6%	14.0
CC(=O)Nc1ccc(C2C(=O)c3ccccc3C2=O)cc1	?	67.4%	23.7*	7.6%	49.7%	68.1*
Cc1ccc(NC(=O)CC(C(=O)O)c2ccccc2)cc1 (stereo not drawn)	6.0%	1.2%	-1.2	1.5%	25.7%	-2.9
Cc1nccc(-c2cccc(N/N=C(\C#N)C(=O)c3ccccc3)c2)n1	-1.3%	13.1µM*	-3.4	-1.1%	5.22µM*	-8.3
CCOC(=O)C1=C(C)N=c2s/c(=C\c3ccc(OCC(=O)O)cc3)c(=O)n2C1c1ccccc1 (stereo not drawn)	17.2%	7.38µM*	-0.5	4.7%	10.4µM*	-0.8
O=C(NNC(=O)c1cc(Cl)ccc1O)c1cccs1	7.6%	63.5%	28.6*	1.4%	?	49.3*
CSCC[C@H](NC(=O)[C@H](Cc1ccccc1)NC(=O)[C@H](Cc1cnc[nH]1)NC(=O)CNC(=O)[C@@H](NC(=O)[C@H](C)NC(=O)[C@H](Cc1c[nH]c2ccccc12)NC(=O)[C@H](CCC(N)=O)NC(=O)[C@@H]1CCCN1C(=O)[C@@H](NC(=O)[C@@H]1CCC(=O)N1)C(C)C)C(C)C)C(N)=O	·	·	-6.9	·	·	-4.7
Cc1ccnc(NC(=O)C2CCCN(S(=O)(=O)c3ccc4[nH]c(=O)ccc4c3)C2)c1 (stereo not drawn)	-8.1%	-0.8%	11.4	-4.5%	?	12.3
Cc1cccc(NC(=O)c2ccc(F)c(S(=O)(=O)NCc3ccco3)c2)c1	-12.8%	-0.5%	43.7*	4.1%	?	83.8*
COc1cc(NC(=O)c2ccc3c(c2)OCCO3)ccc1NC(=O)c1ccco1	4.5%	60.5%	18.9*	0.8%	2.33µM*	39.2*
CSc1ccc2c(c1)C(N1CCN(C)CC1)Cc1ccccc1S2 (stereo not drawn)	-68.7%	?	-4.4	-0.8%	?	-4.2
CC1(c2ccccc2)O[C@@H]2C[C@H]3[C@@H]4CCC5=CC(=O)C=C[C@]5(C)[C@@]4(F)[C@@H](O)C[C@]3(C)[C@]2(C(=O)CO)O1 (stereo partly drawn)	-5.4%	0.828µM*	-1.6	-0.1%	1.85µM*	-5.1
COc1ccc(C(=O)Nc2ccc3ccccc3c2)c(OC)c1	-85.3%	105.1%	30.1*	-9.6%	?	85.7*
Clc1ccc(C2=NN(c3ccccc3)C(c3ccco3)C2)cc1 (stereo not drawn)	-5.5%	-23.7%	44.1*	-1.0%	?	75.2*
O=C(NC1CCCC1)C(c1cccnc1)N(C(=O)c1csnn1)c1ccccc1 (stereo not drawn)	-0.6%	10.0%	-7.8	-14.1%	-7.4%	-5.6
Cc1c(N=C2C=C(Br)C(=O)C(Br)=C2)c(=O)n(-c2ccccc2)n1C	4.8%	-14.0%	4.6	-2.2%	?	14.8

From PubChem BioAssay
